D2 ag-1 = agonists of human D2 dopamine receptor (beta-arrestin); 360,000 tested, 0.084% active; activation, % (no concentration beside the values); DiscoveRx PathHunter D2 beta-arrestin, luminescence, 90 min; 100% = 57 uM dopamine signal; AID 624465; in the data active means activation above about 40%; inconclusive means between about 15% and that limit
Target sequence (P14416 whole entry, looked up): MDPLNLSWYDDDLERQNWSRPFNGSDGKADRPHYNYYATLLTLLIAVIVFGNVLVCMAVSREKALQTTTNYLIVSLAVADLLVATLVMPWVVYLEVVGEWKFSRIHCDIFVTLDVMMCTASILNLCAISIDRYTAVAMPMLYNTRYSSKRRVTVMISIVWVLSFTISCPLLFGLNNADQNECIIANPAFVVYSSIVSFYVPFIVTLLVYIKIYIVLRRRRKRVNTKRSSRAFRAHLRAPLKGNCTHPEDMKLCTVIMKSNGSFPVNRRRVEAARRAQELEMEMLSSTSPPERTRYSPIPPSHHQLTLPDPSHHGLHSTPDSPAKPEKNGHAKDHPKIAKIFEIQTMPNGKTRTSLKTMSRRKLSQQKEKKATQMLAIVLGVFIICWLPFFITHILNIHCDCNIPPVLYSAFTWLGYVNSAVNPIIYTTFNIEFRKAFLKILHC
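DiscoveRx PathHunter D2 beta-arrestin cells (2,100/well) attached overnight, then compound-stimulated 90 min at 37 C in HBSS/10 mM HEPES/0.1% Tween-20 buffer; beta-galactosidase complementation read by luminescence after 1 h at ambient temperature. Dopamine 57 uM final (EC100) as control.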
D2 PAM-1 = positive allosteric modulators of human D2 dopamine receptor; P14416; HEK293 T-REx D2, calcium flux, EC20 dopamine potentiation; potentiation, % at 10 µM; 340,000 tested, 0.34% active;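 active means potentiation over 3 SD above the plate norm, cut at about 30% in these data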
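Tetracycline-induced HEK293 T-REx cells force-coupled to calcium signalling expressed D2; compounds were pin-added after a 10 s baseline, read kinetically 180 s, then an EC20 dopamine challenge followed with a further 180 s calcium read.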
D2 ag-2 = activates the human D2 dopamine receptor; activation, % at 2 µM; P14416; 340,000 tested, 0.53% active; HEK293 T-REx D2 cells, calcium flux agonist mode; AID 485358;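 active means activation over 3 SD above normal in the single-dose calcium agonist read, cut at about 30% in these data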
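HEK293 Trex D2 cells, tetracycline-induced, o/n 30 C 5% CO2; no-wash Ca dye, RT 30–90 min; 10-cycle baseline, 23 nl cpd added, kinetic Ca read 180 s; agonist hits = positive Ca response.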
D2 PAM-2 = human D2 receptor positive allosteric modulation; P14416; DiscoveRx D2 beta-arrestin cells, luminescence, 90 min; 100% = 57 uM dopamine signal; potentiation, % (concentration not given with the values); 360,000 tested, 0.23% active; AID 624464; in the data active means potentiation above about 50%; inconclusive means mostly about 30% to 49%
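PathHunter D2 cells, attached overnight at 37 deg C, received compound in DMSO plus dopamine at EC20 (50 nM final) for 90 min at 37 deg C. Beta-arrestin recruitment was read as luminescence after 1 h with detection reagent at ambient temperature.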
D2 antagonist = D2 dopamine receptor (human) antagonism | P14416 | HEK293 TREx D2 cells, calcium flux, dopamine EC80 | inhibition, % at 10 µM | 340,000 tested, 2% active; in the data active means inhibition above about 30%; inactive means below that, where a call was filed
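Cells plated overnight at 30 C with tetracycline; no-wash calcium dye, 30–90 min RT; 10 s baseline; compound pinned; 180 s read; EC80 dopamine added; another 180 s read.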
Each line names hits and unclear results; the compound was inactive in the other large screens; ! = repeats disagree. Most compounds without a hit are left out; they make up all but 2.4% or so of the library.

Cc1ccc(N2C(=O)c3cccc4c([N+](=O)[O-])ccc(c34)C2=O)c2cccnc12	none
Cc1ccc(C)c(OCCn2c(CCNC(=O)C3CCCCC3)nc3ccccc32)c1	none (no result: D2 ag-1, D2 PAM-2, D2 antagonist)
O=C(NC1CCN(Cc2ccc(Cl)cc2)CC1)c1cn(-c2ccccc2)nc1-c1cccnc1	D2 antagonist 74
COc1cccc(NC(=O)[C@H](Cc2ccccc2)NC(=O)[C@@H]2Cc3ccccc3CN2)c1	D2 antagonist 35
CCOC(=O)c1c(NC(C)=O)sc2c1CCN(Cc1ccccc1)C2	none
O=C(NC1CCCC1)c1ccccc1-c1ccccc1	none
O=C(CN(c1ccc(Cl)c(C(F)(F)F)c1)S(=O)(=O)c1ccccc1)N1CCOCC1	D2 antagonist 35
NC(=O)C1CCN(C(=O)CN2CCc3ccccc32)CC1	D2 antagonist 45.3
CCOC(=O)C1CCN(C(=O)COc2ccc(S(=O)(=O)NC(C)C)cc2Cl)CC1	none
CC(OC(=O)/C=C/c1ccc2ccccc2n1)C(=O)NCc1ccccc1 (configuration not stated)	none
CC(=O)C(=Nc1ccc(Cl)cc1Cl)NNc1cccc(Cl)c1	D2 ag-1 inconclusive, D2 PAM-2 125.3
Cc1cc(C)c(NC(=O)CSc2ncc(S(=O)(=O)c3ccc(C(C)(C)C)cc3)c(=O)[nH]2)c(C)c1	none (no result: D2 ag-1, D2 PAM-2, D2 antagonist)
O=C(Nc1ccc(Cl)cc1)c1ccc2ncsc2c1	D2 ag-1 inconclusive, D2 antagonist 40.1
COc1ccccc1/C=C1\SC(=S)N(CCC(=O)Nc2nnc(C)s2)C1=O	D2 antagonist 31
COCCCn1c(=O)c2sccc2n(Cc2cccc(F)c2)c1=O	none
CC1=C(c2ccccc2)C(O)(c2ccccc2)C(C)C1=O (configuration not stated)	none (no result: D2 PAM-1, D2 ag-2, D2 antagonist)
CC(=O)c1ccc(NC(=O)C[n+]2cccc(C)c2)cc1	D2 antagonist 37
Cc1ccccc1C(=O)NCCNc1ccc([N+](=O)[O-])cc1	D2 antagonist 33
Cc1c(/C=N\NC(=O)C2COc3ccc(C(C)(C)C)cc3O2)c2ccccc2n1C (configuration not stated)	D2 ag-1 45, D2 PAM-2 118, D2 antagonist 58
O=C1CSC(c2cccc([N+](=O)[O-])c2)N1Cc1ccccc1 (configuration not stated)	D2 antagonist 30.3
CCCn1c(Nc2nc3ccccc3n2C)nc2ccccc21	none
C/C(=N\NC(=O)c1ccc(Br)cc1)c1cccc(NC(=O)c2cccnc2)c1	D2 antagonist 32.0
CCC(C)NCCOc1cccc(Br)c1 (configuration not stated)	D2 antagonist 45
CC(C)C1C(=O)N(Cc2cn(CC3CCCCC3)nn2)CCS(=O)(=O)N1Cc1ccc(-c2ccccc2)cc1 (configuration not stated)	none (no result: D2 PAM-1, D2 ag-2, D2 antagonist)
CCCCCCN(C(=O)CCCCCN1C(=O)NC(c2ccc(-c3ccccc3)cc2)C(C(=O)OCc2ccccc2)=C1C)C(C(=O)NCCCC)c1ccccn1 (configuration not stated)	D2 antagonist 31 (no result: D2 ag-1, D2 PAM-2)
CC(=O)c1cccc(S(=O)(=O)N2CCC(C(=O)OC3CCOC3=O)CC2)c1 (configuration not stated)	D2 antagonist 43
CN1C[C@@H]2[C@@H]3C(=O)N(Cc4ccccc4)C(=O)[C@@H]3[C@](Cc3ccccc3)(C1=O)N2C(=O)c1ccc(Br)cc1	none (no result: D2 PAM-1, D2 ag-2, D2 antagonist)
COc1cc(Cl)cc2c1Sc1ccccc1/C2=C/CCN(C)C	D2 antagonist 63.2
CCOc1ccc(-c2nc(CSCC(=O)NC3CCN(Cc4ccccc4)CC3)c(C)o2)cc1	none (no result: D2 PAM-1, D2 ag-2, D2 antagonist)
O=C(O)c1ccccc1OC(C(=O)Nc1cc(Cl)cc(Cl)c1)c1ccccc1 (configuration not stated)	D2 antagonist 36
Cc1ccccc1C(=O)Nc1ccnn1C1CCN(Cc2ccncc2)CC1	D2 antagonist 31
Cc1ccc(OCCNCC(O)COc2ccccc2)cc1 (configuration not stated)	D2 antagonist 45
Cc1cc(N2CCCC2)nc(-c2ccccc2O)n1	none
CCN(C(=O)c1nn(-c2ccc(OC)cc2)c(=O)c2c1c1ccccc1n2C)c1ccc(OC)cc1	none
COc1ccccc1CNC(=O)COC(=O)C1CCN(S(=O)(=O)c2ccc(C)c(C)c2)CC1	D2 PAM-1 30
Cc1nc(C)c(C(=O)NCc2ccc(Cl)cc2)o1	none
COc1cccc(CN(C(=O)c2cccs2)C2CCS(=O)(=O)C2)c1 (configuration not stated)	none
COc1cccc(C(O)c2nc(-c3cccc(C#N)c3)cs2)c1 (configuration not stated)	none (no result: D2 PAM-1, D2 ag-2, D2 antagonist)
Oc1oc(-c2ccccc2)nc1C=NCc1ccncc1	D2 antagonist 30.7
CCn1c2ccccc2c2cc(CNCc3ccc(OC)cc3OC)ccc21	D2 antagonist 35
Cc1ccc(S(=O)(=O)c2nnn3c2nc(N2CCOCC2)c2sccc23)cc1C	none (no result: D2 ag-1, D2 PAM-2, D2 antagonist)
CCOC(=O)Cn1c(=O)oc2cc(S(=O)(=O)N3CCN(c4cc(C)ccc4C)CC3)ccc21	none (no result: D2 ag-1, D2 PAM-2, D2 antagonist)
CCOc1ccc(-c2c(C(=O)N/N=C/c3ccc(C)cc3)nnn2-c2nonc2N)cc1	D2 ag-2 39.0
Cc1ccc([N+](=O)[O-])cc1N/C=C1\CCCCC1=O	D2 antagonist 51.8
Cc1cnn(C(=O)c2cc(-c3ccccc3)nc3ccccc23)c1	D2 antagonist 54.9
CCN(CC(=O)NC(c1ccccc1)c1ccccc1)Cc1nc2ccccc2c(=O)[nH]1	D2 antagonist 32.4
CCOC(=O)C1(Cc2ccccc2C(F)(F)F)CCN(C2CCC2)CC1	D2 antagonist 32
CCN1CCN(P2(=O)C=C(c3ccccc3)OC(c3ccccc3)=C2)CC1	D2 antagonist 84.1
O=[N+]([O-])c1cccc(-c2ccc(CN3CCCCC3)o2)c1	D2 antagonist 81
CCOc1ccccc1CNC(=O)CN1C(=O)CCn2nc(-c3cn(C)c4ccccc34)cc21	none (no result: D2 ag-1, D2 ag-2, D2 PAM-2, D2 antagonist)
O=C(NCc1cccc(Cl)c1)C1Cc2c(-c3ccc(Cl)cc3)ccnc2O1 (configuration not stated)	none (no result: D2 PAM-1, D2 ag-2, D2 antagonist)
CC1CN(C(=O)CCC(=O)N2CCN(c3cccc(C(F)(F)F)c3)CC2)c2ccccc2O1 (configuration not stated)	D2 PAM-1 30, D2 antagonist 41
CCOC(=O)Cc1csc(NC(=O)CN2CCN(CC)CC2)n1	none
COc1ccccc1CNC(=O)C1CCN(Cc2nc(-c3ccc(OC)c(OC)c3)oc2C)CC1	none (no result: D2 ag-1, D2 PAM-2, D2 antagonist)
COCCCn1c(SCC(=O)c2c(N)n(C3CC3)c(=O)[nH]c2=O)nnc1-c1ccccc1Cl	none (no result: D2 PAM-1, D2 ag-2, D2 antagonist)
COc1ccc(-c2cc(C)no2)cc1S(=O)(=O)NCc1cccs1	none (no result: D2 ag-1, D2 PAM-2, D2 antagonist)
CCC(C)c1ccc(NC(=S)N2CCN(c3ccccn3)CC2)cc1 (configuration not stated)	D2 ag-2 30
CCN(CCCNC(=O)c1cc2c(=O)[nH]c3ccc(C)cc3c2s1)c1ccc(C)cc1	none (no result: D2 ag-1, D2 PAM-2, D2 antagonist)

Screening data from PubChem.
